Screening data (PubChem BioAssay)
Sampled rows, rich in hits. Any-hit rate of the full collection: about 3.6%.
DUSP3 inh = DUSP3 (human) phosphatase inhibition. recombinant VHR phosphatase, pNPP absorbance. inhibition, % at 13.3 µM. 290,000 compounds, 0.52% hits. P51452. AID 1654; in the data active = inhibition above about 50%
Target sequence (P51452 whole entry, looked up): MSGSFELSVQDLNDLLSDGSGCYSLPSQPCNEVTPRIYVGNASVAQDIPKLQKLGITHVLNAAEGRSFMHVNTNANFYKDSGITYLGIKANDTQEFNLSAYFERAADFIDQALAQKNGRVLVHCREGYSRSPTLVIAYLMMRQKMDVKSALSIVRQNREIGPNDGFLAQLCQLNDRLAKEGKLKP
Mtb FBA inh = inhibits M. tuberculosis FBA enzyme. purified M. tuberculosis FBA, fluorescence read-out. inhibition, % at 1 µM. 360,000 compounds, 2.3% hits;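 note: 0% = vehicle and 100% = reference inhibitor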
Target sequence (P9WQA3 whole entry, looked up): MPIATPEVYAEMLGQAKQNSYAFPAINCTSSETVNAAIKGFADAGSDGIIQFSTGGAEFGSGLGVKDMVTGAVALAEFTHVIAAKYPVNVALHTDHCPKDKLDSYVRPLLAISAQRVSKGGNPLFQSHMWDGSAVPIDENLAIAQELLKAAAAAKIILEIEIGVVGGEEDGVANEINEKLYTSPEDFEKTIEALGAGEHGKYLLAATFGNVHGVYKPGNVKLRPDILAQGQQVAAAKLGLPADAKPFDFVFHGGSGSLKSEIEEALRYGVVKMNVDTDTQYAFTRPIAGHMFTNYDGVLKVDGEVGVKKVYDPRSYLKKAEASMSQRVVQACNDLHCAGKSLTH
Mtb bLac sens = beta-lactam sensitization of Mtb H37Rv; M. tuberculosis H37Rv growth with meropenem, percent inhibition; 330,000 compounds, 0.27% hits; inhibition, % at 25 µM; AID 434955; call rule not given here;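 note: growth measured after seven days incubation then overnight dye step; 0% = bacteria only wells and 100% = bacteria with antibiotic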
GDH-TPI counter-1 = inhibits GDH-TPI coupling enzymes, artifact for Mtb FBA screen; GDH-TPI coupled enzyme counterscreen, NADH absorbance; inhibition, % at 4.8 µM; 360,000 compounds, 1.2% hits; AID 588335; in the data active = inhibition above about 30%;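 note: 0% = DMSO wells and 100% = wells lacking the enzyme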
Mtb hypoxia rep = reduces hypoxia-regulated biosensor signal in M. tuberculosis | M. tuberculosis hypoxia-regulated fluorescent reporter, fluorescence | fluorescence inhibition, % (no concentration beside the values) | 300,000 compounds, 0.1% hits | AID 1159583; in the data active = fluorescence inhibition mostly above about 23%, no sharp cut-off; inactive = mostly below about 17%
Mtb FBA confirm = Mtb FBA inhibition, confirmed; shares compounds with Mtb FBA inh; AID 651616; purified M. tuberculosis FBA, fluorescence read-out; 5,600 compounds, 78% hits; inhibition, % at 1 µM;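 note: 0% = vehicle wells and 100% = reference inhibitor wells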
GDH-TPI counter-2 = inhibits GDH-TPI coupling enzymes, flagging Mtb FBA hits; 5,600 compounds, 81% hits; inhibition, % at 1 µM; GDH-TPI coupled enzyme counterscreen, fluorescence; shares compounds with Mtb FBA inh; AID 652141; in the data active = inhibition above about 10%
GDH-TPI DR = counter-screen for M. tuberculosis FBA inhibitors: GDH-TPI dose response | 170 compounds, 79% hits | shares compounds with Mtb FBA inh | IC50, µM | GDH-TPI coupled enzyme assay, fluorescence, artifact counterscreen; call rule not given here
* marks the source's active call; other numbers are inactive results; nt = no result shown; + = active, no number. Cut-off read from the data, not from the text of the source, unless noted: active = inhibition above about 27%; inactive = the rest.

SMILES	DUSP3 inh	Mtb FBA inh	Mtb bLac sens	GDH-TPI counter-1	Mtb hypoxia rep	Mtb FBA confirm	GDH-TPI counter-2	others
O=C(COc1ccc(C=NNC(=O)c2ccccc2O)cc1)Nc1ccccc1	nt	nt	nt	nt	0.1	nt	nt
CC(C)(C)OC(=O)CC1CC=CCC(CC(=O)N(CCO)Cc2ccccc2)C(=O)NC(Cc2ccccc2)COC1=O (stereo not given)	nt	nt	nt	nt	15.3	nt	nt
CCOC(=O)Nc1nnc(-c2ccccc2OC)s1	-0.3	42.2*	-13.0	11.0	nt	137.4*	98.1*
CCOC(=O)N1CCN(C(=O)COC(=O)c2ccccc2NCCO)CC1	nt	107.3*	-7.1	8.6	-8.7	76.6*	78.4*
CN1CCc2c(sc3nc(SCC(=O)N4CCOCC4)nc(N)c23)C1	1.5	53.9*	0.8	-1.2	3.0	8.8	4.7
C#CCOc1ccc2c3c(c(=O)oc2c1)CCCC3	17.9	45.8*	-1.8	-2.5	2.0	+	+
COC(=O)C1=C(c2cccc(OC)c2OC)CC2CCC1N2C(=O)N1CCC(O)CC1 (stereo not given)	nt	nt	nt	nt	6.0	nt	nt
COc1ccc(NC(=O)CSc2nc3ccccc3c(=O)n2Cc2cccs2)c(OC)c1	18.1	nt	0.0	nt	11.6	nt	nt
CCCc1cc(=O)oc2c(C)c(OCC(=O)N3CCC(C(N)=O)CC3)ccc12	-14.6	24.3	-0.2	25.5	nt	nt	nt
Cc1ccc(C2CC(c3cccs3)n3nc(N)nc3N2)cc1 (stereo not given)	39.2	60.5*	-12.3	18.4	3.2	7.8	4.2
Cc1c(CCC(=O)NCC(=O)O)c(=O)oc2cc3occ(-c4ccccc4)c3cc12	-6.7	4.4	-4.5	10.0	-0.3	nt	nt
O=C(NCCN1CCOCC1)c1ccc2ccccc2n1	6.2	-0.4	-17.8	5.5	2.0	nt	nt
C=CC1c2cc(C)ccc2N(S(=O)(=O)c2ccc(C)cc2)C(c2ccccc2C(F)(F)F)C1(C#N)C#N (stereo not given)	nt	nt	nt	nt	2.7	nt	nt
Cc1c(C)c2ccc(OCC(=O)N(C)C3CCS(=O)(=O)C3)c(C)c2oc1=O (stereo not given)	33.9	89.0*	-0.7	8.3	-1.9	71.1*	64.5*
CCOC(=O)N1CCN(C(=O)c2cc(-c3ccc(OCC)cc3)nc3ccccc23)CC1	18.8	76.9*	26.0	26.3	3.7	103.4*	71.1*
COc1ccc(C2CC(=O)C=C(c3cccc(Cl)c3O)C2)cc1OC (stereo not given)	nt	nt	nt	nt	10.7	nt	nt
COc1ccc(OCC(=O)Nc2ccc(N3CCOCC3)c(Cl)c2)cc1	13.4	-1.2	-3.5	0.0	nt	nt	nt
COc1ccc(C=NNC(=O)c2ccc(COc3cccc4cccnc34)cc2)cc1O	nt	nt	nt	nt	-7.3	nt	nt
CN(C)C=Nc1ncc2c3ccccc3n(Cc3ccccc3)c2c1C#N	7.8	3.5	-2.7	-5.8	nt	nt	nt
CCCC1OC23CCCCC2C(C#N)(C(=N)O3)C1(C#N)C#N (stereo not given)	3.6	37.1*	-1.8	1.0	7.6	15.4	-2.0	GDH-TPI DR=>10
CCOc1ccc(-c2cc(C(=O)N3CCN(C)CC3)c3ccccc3n2)cc1	7.2	92.5*	-2.5	19.0	-4.8	-7.5	-6.1
COc1ccc(C=Nn2c(-c3cc(C)[nH]n3)n[nH]c2=S)cc1OC	nt	nt	nt	nt	6.3	nt	nt
Cc1c2cnccc2c(C)c2c1oc1ccccc12	nt	42.9*	nt	2.6	nt	114.9*	94.0*
O=C1NC(c2ccco2)Nc2ccccc21 (stereo not given)	-14.8	42.8*	-3.4	1.9	nt	57.0*	49.2*
C=CCOc1ccc(/C=C/C(=O)Nc2ccc(C(=O)NC)cc2)cc1	-5.6	45.4*	5.2	23.2	-6.3	44.1*	36.6*
SMILES	DUSP3 inh	Mtb FBA inh	Mtb bLac sens	GDH-TPI counter-1	Mtb hypoxia rep	Mtb FBA confirm	GDH-TPI counter-2	others
Cc1cc(C)n2nc(C(=O)OCC(=O)c3ccccc3)nc2n1	nt	28.4*	-11.1	0.0	-10.2	95.2*	67.7*
CN(c1ccccc1)S(=O)(=O)c1cccc(NC(=O)CN2C(=O)NC3(CCCCC3)C2=O)c1	nt	37.8*	0.3	6.4	nt	87.6*	52.3*
CCc1cc(=O)oc2cc(C)cc(OC(C)C(=O)NCCCN3CCCC3=O)c12 (stereo not given)	12.3	86.7*	0.8	-2.2	0.7	0.7	1.0
CN(c1ccc(C(=O)NN=Cc2cccc([N+](=O)[O-])c2)cc1)S(=O)(=O)c1ccccc1	nt	nt	nt	nt	-11.7	nt	nt
CCOC(=O)c1cc2c(=O)n3cc(C)ccc3nc2n(Cc2cccnc2)c1=N	22.2	nt	nt	nt	nt	nt	nt
CS(=O)(=O)c1ccc(-c2sc3cc4c(cc3c2C(=O)NN2CCOCC2)OCO4)cc1	nt	47.9*	5.4	37.1*	0.3	103.8*	85.2*
CCc1cc(=O)oc2cc(C)cc(OCC(=O)NCCc3c[nH]c4ccccc34)c12	16.5	9.0	-2.3	5.9	nt	nt	nt
CNc1ccc2ncc(-c3ccccc3NC(C)=O)n2n1	nt	47.0*	nt	6.7	nt	0.5	-3.6
CC(C)CCN1C(Nc2ccccc2)=NCC1Cc1ccccc1 (stereo not given)	nt	nt	nt	nt	2.8	nt	nt
O=C(O)C(Oc1ccc2c3c(c(=O)oc2c1)CCC3)c1ccccc1 (stereo not given)	7.2	69.2*	-5.8	22.0	11.5	3.5	-4.6
CCCNC(=O)c1c(N)n(-c2cccc(OC)c2)c2nc3ccccc3nc12	-4.6	67.7*	4.0	12.6	-0.5	-6.2	-4.2
COCC(=O)N(Cc1cc2ccc(C)cc2[nH]c1=O)c1ccc(OC)cc1	0.0	61.5*	-6.4	7.6	-1.3	138.7*	127.7*
Nc1ccccc1C(=O)N=Nc1[nH]c(N)c2ccccc12	-0.1	4.0	-0.7	18.0	-5.2	nt	nt
CN1CCc2c(sc3c2c(=O)n(-c2cccc(Cl)c2)c2nncn32)C1	nt	5.6	-0.3	0.0	5.6	nt	nt
Cc1csc2nc(=O)c3ccccc3n12	-2.0	49.3*	nt	5.3	nt	+	174.6*
COc1ccc2oc(C(=O)Nc3nccs3)c(C)c2c1	nt	-0.8	-11.1	11.3	3.0	nt	nt
NC(=O)COc1ccc2oc(-c3ccccc3)cc(=O)c2c1	1.7	77.1*	nt	23.5	12.8	-4.0	-8.0
CCCc1cc(=O)oc2c(C)c(OCC(=O)N3CCC[C@@H]3C(=O)O)ccc12	16.6	43.2*	2.5	18.6	nt	55.3*	45.4*
Nc1nc(N2CCOCC2)nc2ccccc12	8.2	75.1*	-2.6	22.8	16.4	-5.1	-6.6
Nc1nc2ccc(S(=O)(=O)c3ccc4nc(N)sc4c3)cc2s1	6.2	28.5*	-1.4	7.8	3.7	72.2*	49.0*
Cc1ccc(C2NC(=O)c3ccccc3N2)c(C)c1 (stereo not given)	nt	61.8*	nt	6.0	nt	79.8*	60.8*
O=C1C=C(c2ccc(-c3ccccc3)cc2)CC(c2ccc(Cl)cc2)C1 (stereo not given)	nt	nt	nt	nt	7.5	nt	nt
COc1ccc(-c2nnc(NC(=O)C(C)C)s2)c(OC)c1	-4.4	36.2*	-3.7	18.3	2.1	101.5*	101.9*
